This passage reports cell viability results from the supplement of paper PMC12808144.

Structures can show the parent of a compound that is named as a salt.

In the first experiment the test system is Mel-DCC-11-R. In words: cell viability relative to DMSO control (fraction of DMSO control); higher = less cytotoxic, active = 0.8 or less. Particulars: 1 µM; 120 h; vemurafenib co-treatment 0 µM. The protocol:
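Same 315-drug TargetMol library at 1 µM in duplicate, 120 h, ATPlite luminescence normalised to DMSO controls, on the vemurafenib-resistant subline Mel-DCC-11-R cultured alone or with 8 µM vemurafenib co-treatment (Mel-DCC-11-R + V).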
Regarding `Nc1nc(Cl)nc2c1ncn2[C@H]1C[C@H](O)[C@@H](CO)O1` [Cladribine], the cell viability was 0.977 (inactive).

As to `Cc1ccc(Nc2nccc(N(C)c3ccc4c(C)n(C)nc4c3)n2)cc1S(N)(=O)=O` [Pazopanib], the cell viability was 1.07 (inactive).

As to `Nc1ccn([C@@H]2O[C@H](CO)[C@@H](O)[C@@H]2O)c(=O)n1` [Cytarabine], the cell viability is 0.654 (active).

For `CC1(C)CCC(C)(C)c2cc(NC(=O)c3ccc(C(=O)O)cc3)ccc21` [Tamibarotene], the cell viability is 0.958 (inactive).

In the case of `CCOC(=O)[C@@H](N)Cc1ccc(-c2cc(O[C@H](c3ccc(Cl)cc3-n3ccc(C)n3)C(F)(F)F)nc(N)n2)cc1.O=C(O)CNC(=O)c1ccccc1` [Telotristat Etiprate], the cell viability is 1.08 (inactive).

Take `COc1ccc2cc1Oc1ccc(cc1)C[C@H]1c3c(cc4c(c3Oc3cc5c(cc3OC)CCN(C)[C@@H]5C2)OCO4)CCN1C` [Cepharanthine]: the cell viability is 0.934 (inactive).

Regarding `CCCC(=O)O[C@]1(C(=O)CO)CC[C@H]2[C@@H]3CCC4=CC(=O)CC[C@]4(C)[C@H]3[C@@H](O)C[C@@]21C` [Hydrocortisone butyrate], the cell viability is 1.21 (inactive).

For the compound `CC(=O)c1c(C)c2cnc(Nc3ccc(N4CCNCC4)cn3)nc2n(C2CCCC2)c1=O` [Palbociclib], the cell viability was 1.76 (inactive).

For `CC1(COc2ccc3c(c2)ncn3-c2ccc3cccc(N4CCC(N)CC4)c3n2)COC1` [Crenolanib], the cell viability is 1.26 (inactive).

Consider `C[C@@H]1C[C@H]2[C@@H]3CCC4=CC(=O)C=C[C@]4(C)[C@@]3(F)[C@@H](O)C[C@]2(C)[C@@]1(O)C(=O)COP(=O)([O-])[O-].[Na+].[Na+]` [Dexamethasone Sodium Phosphate], for which the cell viability is 1.16 (inactive).

For `CC(C)(O)CNc1nc(Nc2ccnc(C(F)(F)F)c2)nc(-c2cccc(C(F)(F)F)n2)n1` [Enasidenib], the cell viability was 1.3 (inactive).

As for `Cc1c(C(=O)Nc2ccc(N3C[C@@H](C)O[C@@H](C)C3)nc2)cccc1-c1ccc(OC(F)(F)F)cc1` [Sonidegib], the cell viability was 1.03 (inactive).

As to `N.N.O=C([O-])C1(C(=O)[O-])CCC1.[Pt+2]` [Carboplatin], the cell viability is 0.973 (inactive).

On to `CC(=O)c1c(C)c2cnc(Nc3ccc(N4CCNCC4)cn3)nc2n(C2CCCC2)c1=O.O=S(=O)(O)CCO` [Palbociclib Isethionate], for which the cell viability was 1.6 (inactive).

For `COc1cc(Nc2c(C#N)cnc3cc(OCCCN4CCN(C)CC4)c(OC)cc23)c(Cl)cc1Cl` [Bosutinib], the cell viability was 0.914 (inactive).

Take `COC(=O)/C=C/C(=O)OC` [Dimethyl fumarate]: the cell viability is 1.06 (inactive).

With `CC#CC(=O)N1CCC[C@H]1c1nc(-c2ccc(C(=O)Nc3ccccn3)cc2)c2c(N)nccn12` [Acalabrutinib], the cell viability is 1.04 (inactive).

On to `CNC(=O)c1cc(Oc2ccc(NC(=O)Nc3ccc(Cl)c(C(F)(F)F)c3)cc2)ccn1` [Sorafenib], for which the cell viability is 0.898 (inactive).

Regarding `CS(=O)(=O)CCNCc1ccc(-c2ccc3ncnc(Nc4ccc(OCc5cccc(F)c5)c(Cl)c4)c3c2)o1` [Lapatinib], the cell viability is 1.12 (inactive).

As for `CC(C)[C@H](NC(=O)[C@H](CC(=O)O)NC(=O)[C@H](CCCCN)NC(=O)[C@@H](N)CCCNC(=N)N)C(=O)N[C@@H](Cc1ccc(O)cc1)C(=O)O` [Thymopentin], the cell viability was 1.21 (inactive).

Still in this experiment, the particulars now being: 1 µM; 120 h; vemurafenib co-treatment 8 µM.
Consider `Nc1nc(Cl)nc2c1ncn2[C@H]1C[C@H](O)[C@@H](CO)O1` [Cladribine], for which the cell viability was 0.722 (active).

For the compound `Cc1ccc(Nc2nccc(N(C)c3ccc4c(C)n(C)nc4c3)n2)cc1S(N)(=O)=O` [Pazopanib], the cell viability was 1.13 (inactive).

`Nc1ccn([C@@H]2O[C@H](CO)[C@@H](O)[C@@H]2O)c(=O)n1` [Cytarabine]: the cell viability is 0.936 (inactive).

Turning to `CC1(C)CCC(C)(C)c2cc(NC(=O)c3ccc(C(=O)O)cc3)ccc21` [Tamibarotene], the cell viability is 1.21 (inactive).

Regarding `CCOC(=O)[C@@H](N)Cc1ccc(-c2cc(O[C@H](c3ccc(Cl)cc3-n3ccc(C)n3)C(F)(F)F)nc(N)n2)cc1.O=C(O)CNC(=O)c1ccccc1` [Telotristat Etiprate], the cell viability is 1.07 (inactive).

In the case of `COc1ccc2cc1Oc1ccc(cc1)C[C@H]1c3c(cc4c(c3Oc3cc5c(cc3OC)CCN(C)[C@@H]5C2)OCO4)CCN1C` [Cepharanthine], the cell viability was 0.912 (inactive).

Take `CCCC(=O)O[C@]1(C(=O)CO)CC[C@H]2[C@@H]3CCC4=CC(=O)CC[C@]4(C)[C@H]3[C@@H](O)C[C@@]21C` [Hydrocortisone butyrate]: the cell viability is 1.14 (inactive).

With `CC(=O)c1c(C)c2cnc(Nc3ccc(N4CCNCC4)cn3)nc2n(C2CCCC2)c1=O` [Palbociclib], the cell viability is 1.15 (inactive).

In the case of `CC1(COc2ccc3c(c2)ncn3-c2ccc3cccc(N4CCC(N)CC4)c3n2)COC1` [Crenolanib], the cell viability was 1.35 (inactive).

In the case of `C[C@@H]1C[C@H]2[C@@H]3CCC4=CC(=O)C=C[C@]4(C)[C@@]3(F)[C@@H](O)C[C@]2(C)[C@@]1(O)C(=O)COP(=O)([O-])[O-].[Na+].[Na+]` [Dexamethasone Sodium Phosphate], the cell viability is 0.927 (inactive).

Take `CC(C)(O)CNc1nc(Nc2ccnc(C(F)(F)F)c2)nc(-c2cccc(C(F)(F)F)n2)n1` [Enasidenib]: the cell viability is 0.834 (inactive).

On to `Cc1c(C(=O)Nc2ccc(N3C[C@@H](C)O[C@@H](C)C3)nc2)cccc1-c1ccc(OC(F)(F)F)cc1` [Sonidegib], for which the cell viability was 1.2 (inactive).

As to `N.N.O=C([O-])C1(C(=O)[O-])CCC1.[Pt+2]` [Carboplatin], the cell viability was 1.23 (inactive).

In the case of `CC(=O)c1c(C)c2cnc(Nc3ccc(N4CCNCC4)cn3)nc2n(C2CCCC2)c1=O.O=S(=O)(O)CCO` [Palbociclib Isethionate], the cell viability is 1.19 (inactive).

For `COc1cc(Nc2c(C#N)cnc3cc(OCCCN4CCN(C)CC4)c(OC)cc23)c(Cl)cc1Cl` [Bosutinib], the cell viability was 1.14 (inactive).

For the compound `COC(=O)/C=C/C(=O)OC` [Dimethyl fumarate], the cell viability was 1.13 (inactive).

`CC#CC(=O)N1CCC[C@H]1c1nc(-c2ccc(C(=O)Nc3ccccn3)cc2)c2c(N)nccn12` [Acalabrutinib]: the cell viability is 1 (inactive).

In the case of `CNC(=O)c1cc(Oc2ccc(NC(=O)Nc3ccc(Cl)c(C(F)(F)F)c3)cc2)ccn1` [Sorafenib], the cell viability is 1.2 (inactive).

Regarding `CS(=O)(=O)CCNCc1ccc(-c2ccc3ncnc(Nc4ccc(OCc5cccc(F)c5)c(Cl)c4)c3c2)o1` [Lapatinib], the cell viability is 0.841 (inactive).

In the case of `CC(C)[C@H](NC(=O)[C@H](CC(=O)O)NC(=O)[C@H](CCCCN)NC(=O)[C@@H](N)CCCNC(=N)N)C(=O)N[C@@H](Cc1ccc(O)cc1)C(=O)O` [Thymopentin], the cell viability was 1.04 (inactive).
